HPGD block – HPGD (human) dehydrogenase inhibition; P15428; purified HPGD, NADH fluorescence kinetic, PGE2 substrate; Potency, µM, hits mostly inhibitors; hit rate 4.3% among 150,000; AID 894
Target sequence (P15428 whole entry, looked up): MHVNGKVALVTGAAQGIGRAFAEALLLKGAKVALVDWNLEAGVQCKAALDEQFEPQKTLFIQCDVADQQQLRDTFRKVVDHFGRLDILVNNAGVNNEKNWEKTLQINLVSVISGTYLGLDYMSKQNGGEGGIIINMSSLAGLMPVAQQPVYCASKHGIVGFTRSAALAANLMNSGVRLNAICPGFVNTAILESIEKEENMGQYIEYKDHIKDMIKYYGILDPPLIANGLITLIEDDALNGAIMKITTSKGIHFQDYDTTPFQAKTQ
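20 nM HPGD preincubated 15 min at room temperature with compound in 50 mM Tris-HCl pH 8, 0.01% Tween 20. Started with 1 mM NAD+ and 30 uM prostaglandin E2; NADH fluorescence (360/450 nm) read 5 times over 30-s intervals, last minus first.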
PNC inhibitor – inhibitors of perinucleolar compartment assembly; hit rate 3.1% among 140,000; AID 2417; PC3M PTB-GFP, PNC prevalence imaging, 16 h; stronger effect = lower value; activity change (PNC), negative = inhibition, % at 10 µM;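 active means readout at or below -70, meaning at least 70% loss of cells showing the perinucleolar compartment, a nuclear body marking cancer cells; inconclusive means readout between -30 and a set limit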
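Read-out is percentage of cells bearing a perinucleolar compartment, from automated 20x imaging of fixed, Hoechst-stained PC3M PTB-GFP cells. Cells were seeded 4 h, then exposed 16 h to compound (23 nl of library stock) in duplicate plates.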
12-hLO inh – 12-hLO (ALOX12) enzyme inhibition; purified 12-hLO, xylenol orange hydroperoxide absorbance; Potency, µM (doses to about 57.1 µM), usual class: inhibitors; hit rate 0.12% among 150,000; active means well fitted inhibition curve with a large enough effect; inconclusive means small, poorly fitted or top-dose-only effect; further: nearly all actives have a fitted effect of over 55% in size
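Purified human 12hLO (150 nM final) was preincubated with compounds for 15 min at room temperature in 25 mM Hepes pH 7.0, 0.01% Triton X-100, then reacted with 40 uM arachidonic acid for 30 min. Hydroperoxide was detected with ferrous iron/xylenol orange.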
Lamin A splicing – LMNA splicing modulation; HeLa LMNA splicing GFP/RFP minigene ratio, 48 h; Potency, µM (top dose mostly 46.1 µM), usual class: inhibitors; hit rate 0.01% among 200,000; AID 1487; active means well fitted inhibition curve with a large enough effect in the signal ratio, with a control signal flat, not every such curve was filed as active; inconclusive means small, poorly fitted or top-dose-only effect, or effect the other way, or a change in a side signal; the % refers to the signal ratio
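Read-out is the ratio of GFP to DsRed2 object intensity, acquired by 488 nm laser-scanning cytometry on HeLa lamin A-EGFP minigene reporter cells. Compound incubation 48 hrs at 37 °C in Opti-MEM with 2% FBS; DMSO 0.5% final.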
ALDH1A1 block – ALDH1A1 (human) enzyme inhibition | P00352 | Purified ALDH1A1, NADH fluorescence, propionaldehyde substrate | Potency, µM (series often up to 75.3 µM), usual class: inhibitors | hit rate 7.3% among 220,000
Numbers stand for hits; i = inactive; ? = inconclusive; nt = no result shown; [ ] = another dose, or the depositor's remark. Rows were chosen to be rich in hits. Some 10% of all compounds tested hit in one or more screens of this group. Unless noted, the call rests on the fitted dose curve; in most records, active means well fitted inhibition curve with a large enough effect (not every such curve was filed as active); inconclusive means small, poorly fitted or top-dose-only effect, or another doubt; inactive means no such curve, though single readings can be large or run the other way.

SMILES	HPGD block	PNC inhibitor	12-hLO inh	Lamin A splicing	ALDH1A1 block
CCOC(=O)Nc1sc2c(c1C#N)CCCC2	i	i	i	i	?
CCOC(=O)c1cnn(-c2ncnc3sc4c(c23)CCC4)c1N	7.9µM	i	i	i	i
Cc1c(NC(=O)c2cc(-c3ccco3)on2)c(=O)n(-c2ccccc2)n1C	i	i	i	i	?
Cc1cccc(NC(=S)NCCC(c2ccccc2)c2ccccc2)c1	i	i	?	?	i
COc1ccc(-n2nc3c(c2NC(=O)C(=O)NCc2ccccc2)CSC3)cc1	nt	nt	nt	i	nt
Cc1cc(C(C)(C)C)cc(CNC2CCCCC2)c1O	i	nt	i[11.4 µM]	nt	i[13.5 µM]
O=C(OCC(=O)N1CCN(C(=O)c2ccco2)CC1)c1cc(-c2ccco2)nc2ccccc12	?	i	i	i	?
COc1ccc(-c2nsc(SCC(=O)Nc3cc(C)on3)n2)cc1	25.1µM	?	i	i	28.2µM
O=C(Cc1ccccc1)N1CCN(C(=O)c2ccco2)CC1	i	i	i	i	20µM
COc1ccccc1NC(=O)Cn1c(O)c(N=NC(=O)c2ccccc2O)c2ccccc21	nt	nt	nt	nt	1.58µM
Cc1c(Br)ccc(NC(=O)CCN2C(=O)C3C4CCC(C4)C3C2=O)c1C (configuration not stated)	i	i	i	i	32µM
S=c1[nH]nc(-c2ccncc2)n1Cc1ccccc1	i	?	i	i	i
Cc1ccc(C)c(NC(=O)c2cc(S(=O)(=O)N3CCCCCC3)ccc2F)c1	nt	nt	nt	i	nt
CCn1c2ccc(C)cc2c2nnc(NN)nc21	i	i	i	i	25µM
COCCNC(=O)CN(CCc1ccccc1)S(=O)(=O)c1ccc(OC)cc1	i	i	i	i	?
Cc1ccc(Cn2c(SCC(=O)NCc3ccccc3Cl)nc3ccsc3c2=O)cc1	nt	nt	nt	i	nt
COc1ccc(-c2cc(C(=O)NN)[nH]n2)cc1	i	i	i	?	20µM
COc1ccc(-c2cc3c(=O)n(CC(=O)Nc4cc(C)ccc4C)ccn3n2)cc1	nt	nt	nt	i	nt
Cc1c(C(=O)N2CCCCC2)sc(NC(=O)C2CC2)c1C#N	14.1µM	i	i	i	i
COCC(=O)Nc1ccc(C(C)C)cc1	18µM	?	i	i	i
O=C(Cn1cnc2c(nnn2Cc2ccc(F)cc2)c1=O)NCc1ccco1	15.8µM	i	i	i	i
Nc1nc2c(c(=O)[nH]1)CN(CCCN1CCOCC1)CN2	i	nt	i[11.4 µM]	nt	i[13.5 µM]
COc1ccc(Cl)cc1Nc1cc(C)nc2nc(C)nn12	3.5µM	i	i	i	i
COc1ccc(C(=O)NC(=S)NCCc2ccccc2)cc1	nt	nt	nt	i	14µM
O=C(NC(=S)Nc1ccc(Oc2ccc(Cl)cc2)cc1)c1ccccc1	i	i	13µM	i	8.9µM
SMILES	HPGD block	PNC inhibitor	12-hLO inh	Lamin A splicing	ALDH1A1 block
Cc1[nH][nH]c(=O)c1N=Nc1ccccc1Cl	nt	nt	nt	nt	i
CC1(C)Cn2c(nnc2-c2cccc(O)c2)S1	16µM	i	i	i	?
Cc1ccc(CN2C(=O)CCC2C(=O)NCCN(CC(C)C)CC(C)C)cc1 (configuration not stated)	i	i	i	i	22µM
CNc1nc(SCc2ccccc2Cl)nc2c1CCCC2	i	i	i	?	i
CC(C)C(O)(C(C)C)C(C)C	i	nt	i[11.4 µM]	nt	?
COc1ccc(N=C2S/C(=C\c3cc(C)n(C)c3C)C(=O)N2C)cc1	i	i	i	i	?
O=c1cc(-c2ccc(O)cc2O)oc2ccccc12	?	nt	i	nt	i
CCC1=NN2C(=N)/C(=C\c3cccn3-c3c(C)cccc3C)C(=O)N=C2S1	nt	nt	nt	i	i
O=C1CCCc2c1sc1nc3n(c(=O)c21)CCCCC3	i	i	i	i	?
CCN(CC)S(=O)(=O)c1ccc(NC(=O)CSc2cccc[n+]2[O-])cc1	i	i	i	i	22µM
O=C(Nc1ccccc1)c1cccc(N2CCCC2=O)c1	i	?	i	i	i
O=C1CCC(C(=O)NCc2cccnc2)N1 (configuration not stated)	i	-100	i	i	i
COC(=O)c1[nH]c(C)c(/C(O)=C2\C(=O)C(=O)N(CCCN3CCOCC3)C2c2ccccn2)c1C (configuration not stated)	?	i	i	i	10µM
COc1cc(/C=N/n2cnnc2)ccc1OC(=O)c1ccco1	nt	nt	nt	nt	i
COc1ccc2[nH]cc(C(=O)CN3CCCCC3)c2c1	i	i	i	?	i
CN(C)c1nc(N)nc(CSc2n[nH]c(-c3ccccc3)n2)n1	4µM	i	i	i	i
c1ccc(-c2cnc(SCCN3CCOCC3)n2CC2CCCO2)cc1 (configuration not stated)	i	i	i	i	10µM
CNc1nc2[nH]c(=O)c3c(c2s1)OC(N)=C(C#N)C3c1cccc(F)c1 (configuration not stated)	?	i	i	i	7.1µM
CCOc1ccccc1Nc1nc(-c2sc(NC(=O)c3ccco3)nc2C)cs1	i	i	i	?	i
COc1ccc(N=Nc2nc3cc(Br)c(Br)cc3n2C)c(OC)c1	7.9µM	i	i	?	i
COCC(C)NC(=O)c1cccc([N+](=O)[O-])c1 (configuration not stated)	nt	nt	nt	i	i
COc1ccccc1-c1cc(=O)c2cccc(OC)c2o1	?	nt	i	i	?
COC(=O)[C@@]1(C)C=C[C@@H](Cc2ccccc2)N1C	i	nt	i	nt	?
Cc1ccc(-c2nn(-c3cccc([N+](=O)[O-])c3)c3c2cnc2ccc(F)cc23)cc1	nt	nt	nt	i	nt
O=C(Cc1cnc2ncnn2c1)N1CCc2c([nH]c3ccccc23)C1c1ccccc1F (configuration not stated)	nt	nt	nt	i	4.5µM
SMILES	HPGD block	PNC inhibitor	12-hLO inh	Lamin A splicing	ALDH1A1 block
CN(C)C(=O)c1ccc2c(c1)N(CC(=O)NCc1ccc(F)cc1)C(=O)C1CCCCN21 (configuration not stated)	nt	nt	nt	i	nt
COC(=O)c1c(-c2ccc(F)cc2)csc1NC(=O)C1CCCO1 (configuration not stated)	nt	nt	nt	nt	20µM
O=Cc1ccccc1OS(=O)(=O)c1ccccc1	i	i	i	i	13µM
COc1cccc(-c2nc(NCCNC(C)=O)c3ccccc3n2)c1	nt	nt	nt	i	i
NS(=O)(=O)c1cc2c(cc1Cl)N[C@H](Cc1ccccc1)NS2(=O)=O	i	nt	i[11.4 µM]	i	?
Cc1ccc(NC(=O)CSc2nnc(Cc3cccn3C)n2-c2ccc(F)cc2)cc1	i	i	i	?	?
c1ccc2c[n+](Cc3ccnc4ccccc34)ccc2c1	i	nt	i[11.4 µM]	nt	i[13.5 µM]
COCC1=C2c3ccccc3[C@@H]3CNC(=O)C3(C(=O)OC)C[C@@H]2n2c(=O)n(-c3ccccc3)c(=O)n2C1 (some centres not stated)	i	nt	i	nt	i
